Data as given in the antibiotic and cytotoxicity screens of Wong et al. (2023).
Out of some 39,000 compounds screened, about 1,500 (3.8%) were called active. Only a selection was taken, and actives are over-represented in it overall.

The molecules below were run on HSkMC (human skeletal muscle cells) (assay: cytotoxicity call (relative viability < 0.9)). Settings: 10 µM.

| SMILES | cytotoxicity call |
| --- | --- |
| C[C@H](CO)N1C[C@H](C)[C@H](CN(C)Cc2ccc(F)cc2)Oc2cc(C#CC(C)(C)O)ccc2S1(=O)=O | inactive |
| N[C@@H]1CONC1=O | inactive |
| COc1ccc(S(=O)(=O)Nc2ccc3c(c2)CC(=O)N([C@H](C)CO)C[C@H](C)[C@@H](CN(C)Cc2ccc(Oc4ccccc4)cc2)O3)cc1 | inactive |
| NC(=O)[C@H]1[C@@H]2C(=O)O[C@@H](c3ccccc3)[C@@H](c3ccccc3)N2[C@@H](c2ccccc2OCCO)[C@]12C(=O)Nc1ccc(C#CC3=CCCCC3)cc12 | active |
| C[C@@H]1CN([C@@H](C)CO)C(=O)Cc2cc(NS(=O)(=O)c3ccc(F)cc3)ccc2O[C@H]1CN(C)Cc1ccc(Cl)c(Cl)c1 | inactive |
| C[C@@H]1CN([C@@H](C)CO)C(=O)c2cc(NC(=O)Cc3cn(C)c4ccccc34)ccc2O[C@H]1CN(C)C(=O)Nc1cccc2ccccc12 | inactive |
| CN1CCN(Cc2ccc(NC(=O)Nc3ccc(Oc4cc(NC(=O)C5CC5)ncn4)cc3)cc2C(F)(F)F)CC1 | active |
| C[C@@H]1CCCCO[C@H](CN(C)C(=O)c2ccccc2)[C@H](C)CN([C@H](C)CO)C(=O)c2cc(NS(=O)(=O)c3ccc(Cl)cc3)ccc2O1 | inactive |
| Cc1noc(C)c1NC(=O)N(C)C[C@H]1Oc2ccc(NC(=O)Nc3ccc(C(F)(F)F)cc3)cc2C(=O)N([C@H](C)CO)C[C@@H]1C | inactive |
| C[C@@H]1CN([C@@H](C)CO)C(=O)c2cc(NC(=O)Nc3ccc(C(F)(F)F)cc3)ccc2O[C@@H](C)CCCCO[C@H]1CN(C)CC1CCCCC1 | inactive |
| C[C@H](CO)N1C[C@H](C)[C@H](CN(C)CC2CCCCC2)Oc2ccc(NC(=O)Nc3cccc4ccccc34)cc2CC1=O | inactive |
| CO[C@@H]1CN(C)C(=O)c2ccc(NC(=O)NC(C)C)cc2OC[C@@H](C)N(Cc2ccc(-c3ccccn3)cc2)C[C@@H]1C | inactive |
| C[C@@H]1O[C@@H](O[C@@H]2[C@@H](O)[C@@H](O[C@@H]3O[C@@H](CO)[C@H](O)[C@H]3O)[C@H](OC(=O)[C@]34CCC(C)(C)C[C@H]3C3=CC[C@H]5[C@@]6(C)C[C@H](O)[C@H](O[C@@H]7O[C@@H](C)[C@H](O)[C@@H](O[C@@H]8OC[C@@H](O)[C@H](O)[C@H]8O[C@@H]8O[C@H](CO)[C@@H](O)[C@H](O)[C@H]8O)[C@H]7O)[C@@](C)(CO)[C@@H]6CC[C@@]5(C)[C@]3(C)C[C@H]4O)O[C@H]2C)[C@H](O)[C@H](O)[C@H]1O | inactive |
| C[C@H]1CN([C@@H](C)CO)C(=O)Cc2cc(NC(=O)Cc3cn(C)c4ccccc34)ccc2O[C@H]1CN(C)Cc1ccc(C(=O)Nc2ccccc2N)cc1 | inactive |
| C[C@H](CO)N1C[C@H](C)[C@@H](CN(C)CC2CC2)OCCCC[C@H](C)Oc2ccc(NC(=O)Nc3ccc(C(F)(F)F)cc3)cc2C1=O | inactive |
| C[C@@H]1CN([C@@H](C)CO)C(=O)c2cc(NC(=O)Nc3cccc4ccccc34)ccc2O[C@@H]1CN(C)S(=O)(=O)c1ccc(Cl)cc1 | inactive |
| C[C@@H]1CCCCO[C@@H](CN(C)Cc2ccc3c(c2)OCO3)[C@H](C)CN([C@H](C)CO)C(=O)c2cc(NC(=O)Nc3ccc(C(F)(F)F)cc3)ccc2O1 | active |
| C[C@@H]1CN([C@@H](C)CO)C(=O)Cc2cc(NC(=O)Nc3ccc4c(c3)OCO4)ccc2O[C@H]1CN(C)Cc1ccc(C(F)(F)F)cc1 | inactive |
| CC(C)NC(=O)N[C@H]1C=C[C@@H](CC(=O)NCCN2CCCC2)O[C@H]1CO | inactive |
